Measured values taken from PubChem BioAssay AID2501 (Southern Research Specialized Biocontainment Screening …, 2010).
About 1,200 (55%) of roughly 2,200 compounds were called active. So high a share suggests a set chosen from earlier hits. This is one part of the list. A number with no mark means an inactive call. Cut-off not given; nearly all actives show IC50 up to about 92 µM.

test: counter assay for TAg ATPase ADP read-out – biochemical, ADP-Hunter, fluorescence, counter-screen (AID 2501); settings: series mostly up to 100 µM; inhibition: at the top concentration;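 further: purified T antigen ATPase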;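 on inhibition: 0% = enzyme with vehicle and 100% = reference inhibitor wells; higher means more inhibition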

| Compound | inhibition | IC50 |
| --- | --- | --- |
| Cc1cc(O)ccc1N/C=C1\CCCC1=O |  | 10.2 µM (active) |
| O=C(O)c1ccc(NS(=O)(=O)c2ccc3c(c2)C2C=CCC2C(c2ccccc2F)N3)cc1 (configuration not stated) | 24.8% |  |
| O=C1NC(=O)C(c2ccccc2[N+](=O)[O-])=C1Nc1ccc(O)c(Cl)c1 |  | 11.8 µM (active) |
| COc1ccc(N2CCN(C(CNC(=O)C3CCCCC3)c3cccnc3)CC2)cc1 (configuration not stated) |  | 9.65 µM (active) |
| CCOc1cc(CNc2ccc(N3CCN(C(C)=O)CC3)cc2)cc(Br)c1OC |  | 5.42 µM (active) |
| Cc1cc(C)nc(SCc2cc(=O)c(OC(=O)c3ccc(S(=O)(=O)N4CCCC4)cc3)co2)n1 | 7.74% |  |
| O=c1c2ccccc2[nH]c2ccc(O)cc12 |  | 5.13 µM (active) |
| COc1cc(N2C(=O)C=CC2=O)c(OC)cc1Cl | -17.9% |  |
| O=c1[nH]c(/C=C\c2ccc(O)c(O)c2)nc(O)c1[N+](=O)[O-] |  | 5.5 µM (active) |
| On1ccccc1=S | -2.69% |  |
| O=c1[nH][nH]c(=S)n1C1CCCCC1 | 26.7% [at 25 µM] |  |
| O=c1[nH]c2ccccc2n2c(-c3ccccc3)nnc12 | -46.4% |  |
| CSc1nnc(-c2ccco2)c(-c2ccco2)n1 | -17.9% |  |
| COc1cc(/C=N/n2nnnc2N)ccc1O |  | 2.77 µM (active) |
| O=C(NCc1ccco1)C1CC(=O)N(c2ccc(O)cc2)C1 (configuration not stated) |  | 6.48 µM (active) |
| O=C(O)/C=C/c1ccc(O)cc1 |  | 8.81 µM (active) |
| O=c1[nH]c2cc3c(cc2cc1C(c1nnnn1CC1CCCO1)N1CCCCCC1)OCCO3 (configuration not stated) | -71.6% |  |
| CCc1c(C)nc2ncnn2c1N1CCCC(C(=O)Nc2cc(F)ccc2C)C1 (configuration not stated) | 8.93% |  |
| CN(C)c1ccc(NC(=O)CSc2nnc(-c3cnccn3)n2C)cc1 |  | 7.11 µM (active) |
| CCCOc1ccc(C(=O)N2CC3(CC(c4cccc(NC(=O)[C@@H]5CCC(=O)N5)c4)=NO3)C[C@H]2C(=O)NC2(C(N)=O)CC2)cc1 (some centres not stated) | -28% |  |
| O=C(NC(=O)c1cnccc1C(F)(F)F)Nc1ccccc1 | -24.9% |  |
| O=C1CSC(=S)N1/N=C/c1ccc(O)c([N+](=O)[O-])c1 | 6.19% [at 50 µM] |  |
| CCOc1ccc(NC(=O)Cn2sc3nc(C)cc(C)c3c2=O)cc1 | 9.54% |  |
| O=C1Nc2ccccc2/C1=N\N=C\c1ccc(O)c(O)c1 |  | 8.1 µM (active) |
| Nc1ccc(NC(=O)NC2CCCCC2)cc1 |  | 9.21 µM (active) |
| O=C(c1ccc2ncsc2c1)N1CCN(c2ccc(O)cc2)CC1 |  | 3.9 µM (active) |

| Compound | inhibition | IC50 |
| --- | --- | --- |
| S=c1[nH]nc(-c2cc(-c3ccco3)[nH]n2)n1-c1ccccc1Cl |  | 6.42 µM (active) |
| Cc1cc(-c2n[nH]c(=S)n2/N=C/C=C/c2ccco2)n[nH]1 |  | 97.4 µM (active) |
| O=C(NCc1ccccn1)C1CCN(S(=O)(=O)c2ccccc2)CC1 | -6.17% |  |
| O=C(Nc1ccc2c(c1)C(=O)OC2)c1ccc(C(F)(F)F)cc1 | -13.4% |  |
| CN(C)c1ccc(NC(=O)COC(=O)Cn2nnc3ccccc32)cc1 |  | 4.51 µM (active) |
| COc1cc(/C=N/NC(=O)c2ccc3c(c2)OCCO3)cc(Cl)c1O |  | 6.64 µM (active) |
| O=C(O)c1ccc(-c2ccc(O)c(F)c2)cc1 |  | 7.49 µM (active) |
| CN1CN(C)c2cccc3cccc1c23 |  | 13.5 µM (active) |
| Cc1cccn2c(CN(C)CCC3CCCCO3)c(C(=O)N3CCCCC3)nc12 (configuration not stated) | 20.9% [at 50 µM] |  |
| O=C1NC(=S)S/C1=C/c1ccc(N2CCOCC2)o1 |  | 18.9 µM (active) |
| Cc1cc(=O)c2ccccc2s1 | -17.1% |  |
| Oc1cccc2cnccc12 |  | 5.53 µM (active) |
| Oc1ccc(/C=N/Nc2ncnc3c2ncn3Cc2ccccc2)cc1O |  | 10.1 µM (active) |
| COc1ccc(OC)c(-c2c3cc(O)c(=O)cc-3oc3cc(O)c(O)cc23)c1 | -162% |  |
| CCOC(=O)N1CCC(NC(=O)c2cnn3c2NC(c2ccco2)CC3C(F)(F)F)CC1 (configuration not stated) | 12.3% |  |
| O=c1c2ccccc2sn1-c1cc(S(=O)(=O)N2CCOCC2)ccc1N1CCOCC1 |  | 12.5 µM (active) |
| CC(C)(C)c1ccc(C(=O)n2cnc3ccccc32)cc1 | -13.8% |  |
| COc1ccc(N=c2scc(C)n2CCCN2CCCC2=O)cc1 |  | 6.36 µM (active) |
| O=C(CS(=O)(=O)c1ccccc1)c1cc2cc(F)ccc2oc1=O | 10.5% [at 50 µM] |  |
| Cc1ccc(S(=O)(=O)Nc2cc(NC(=O)CN3CCOCC3)ccc2Cl)cc1 | -29% |  |
| O=C1C(=Cc2ccc(Br)o2)C(=O)c2ccccc21 | 29.5% [at 50 µM] |  |
| Cc1nc(Cl)cc(N/N=C/c2ccc(O)cc2)n1 |  | 4.8 µM (active) |
| CN(C)c1ccc(NC(=O)C(=O)C2C(=O)Nc3ccccc32)cc1 (configuration not stated) |  | 1.57 µM (active) |
| Cc1ccc2oc(=O)c(/C=C(\O)C(C)(C)C)nc2c1 |  | 6.56 µM (active) |
| C=CCN1C(=O)/C(=C\C(C)=C\c2ccccc2)SC1=S | -42.1% |  |
| CC(=O)Oc1cc2oc(=O)cc(C)c2cc1OC(C)=O |  | 10.8 µM (active) |
